Assay outcomes (PubChem BioAssay)
Shown are actives, neighbours in structure and some others; about 12% of the full set was active somewhere.
Sfp inh – inhibitors of Bacillus subtilis Sfp phosphopantetheinyl transferase. Q9F4F7. Biochemical Sfp PPTase activity, qHTS. Potency, µM, without a hit: largest response in the series, negative = inhibition, hits mostly inhibitors. actives 3.5% (n = 310,000). AID 1490;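 also: the enzyme is Sfp with the accession as filed and its product quenches rhodamine fluorescence; 0% = enzyme reaction without inhibitor and -100% = no enzyme wells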
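Fluorescence-quenching assay: 15 nM Sfp-PPTase preincubated 15 min at room temperature with compound, then 5 uM rhodamine-CoA and 12.5 uM BHQ-2-labelled YbbR peptide added. Fluorescence (ex 525/em 598 nm) read at start and after 30 min; difference gives rate.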
JMJD2A Tudor inh – inhibitors of human JMJD2A Tudor domain; O75164; AlphaScreen JMJD2A-Tudor / H3K4me3 peptide binding; Potency, µM (series often up to 114 µM), for the others: top-dose activity change, negative = inhibition, usual class: inhibitors; actives 4.4% (n = 390,000); AID 504339; also: % is scaled to controls: 0 for no effect and ±100 for the full control effect; nearly all actives have a fitted effect of over 50% in size
BAZ2B block – inhibitors of human BAZ2B bromodomain | AlphaScreen BAZ2B-H3K14Ac peptide displacement | Potency, µM (top dose mostly 114 µM), inactives show at the top dose activity change, negative = inhibition, usual class: inhibitors | Q9UIF8 | AID 504333 | actives 4.4% (n = 360,000); also: % is scaled to controls: 0 for no effect and ±100 for the full control effect; nearly all actives have a fitted effect of over 60% in size
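Complex of BAZ2B and biotin-H3K14Ac (50 nM apiece) forms over 30 min at RT, then faces library compounds up to 110 uM for another 30 min; AlphaScreen beads added, 20 min dark incubation, luminescence read.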
G9a inh – blocks human histone lysine methyltransferase G9a; Q96KQ7; G9a H3K9 monomethylation, AlphaScreen, 2 h; Potency, µM (top dose mostly 102 µM), for inactives: top-dose activity, negative = inhibition, actives largely listed as inhibitors; actives 8.8% (n = 350,000); also: % is scaled to controls: 0 for no effect and ±100 for the full control effect; nearly all actives have a fitted effect of over 75% in size
Target sequence (Q96KQ7 913-1193 limits assumed): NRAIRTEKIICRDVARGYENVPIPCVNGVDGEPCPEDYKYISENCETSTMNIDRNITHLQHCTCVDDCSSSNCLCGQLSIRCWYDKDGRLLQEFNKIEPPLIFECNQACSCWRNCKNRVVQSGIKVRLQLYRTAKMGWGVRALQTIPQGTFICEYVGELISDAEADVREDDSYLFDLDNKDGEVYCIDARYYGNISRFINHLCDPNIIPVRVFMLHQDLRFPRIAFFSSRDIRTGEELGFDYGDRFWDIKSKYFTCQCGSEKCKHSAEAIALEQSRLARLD
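Enzyme 20 nM + cpd, 15 min RT; add b-H3K9 pep 500 nM / SAM 20 uM; 2 h RT; anti-H3K9me1 Ab 0.5 ug/mL + SA donor / anti-rabbit acceptor beads 20 ug/mL each, 10 min; AlphaScreen read.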
HP1b binding inh – blocks HP1-beta chromodomain binding to methylated histone tails; P83916; AlphaScreen HP1-beta / biotin-H3K9me3 peptide binding; Potency, µM (titrated, usually from 114 µM), inactives show at the highest dose activity change, negative = inhibition, most hits filed as inhibitors; actives 0.56% (n = 390,000); AID 540317; also: nearly all actives have a fitted effect of over 70% in size
Target sequence (P83916 whole entry, looked up): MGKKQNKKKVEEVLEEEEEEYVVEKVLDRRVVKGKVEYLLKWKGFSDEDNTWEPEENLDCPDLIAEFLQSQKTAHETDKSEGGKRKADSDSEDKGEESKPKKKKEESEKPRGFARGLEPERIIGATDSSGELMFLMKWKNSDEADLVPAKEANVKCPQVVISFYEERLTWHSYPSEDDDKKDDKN
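AlphaScreen: HP1-beta (50 nM) preformed 30 min with biotin-H3(1-18)K9me3 peptide (50 nM) in PBS pH 7.4, 0.01% Tween-20. Compound added for 30 min at RT, then streptavidin donor/nickel chelate acceptor beads (10 ug/mL) for 30 min.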
Starred values were filed as active, the others as inactive; [ ] = dose if it differs, or a comment. Calls follow the shape of the dose curve; as a rule, active = well fitted curve in the direction sought with a large enough effect; inconclusive = small, poorly fitted or top-dose-only effect, or another doubt; inactive = no such curve, though single readings can be large; an effect the other way counts as inactive or inconclusive. Potency is read from the fitted curve at half-maximal effect.

How did COc1cc2c(cc1OC)C1O[C@](CCCCN3C(=O)c4ccccc4C3=O)(C2)Oc2c1c(=O)oc1ccc(F)cc21 do in these assays?
Sfp inh: -19%; BAZ2B block: 8.9µM*; G9a inh: inconclusive

What do the screens show for `Cc1c(Cl)cccc1NC(=O)CCC(=O)N/N=C/c1ccc[nH]1`?
Sfp inh: 45µM*; JMJD2A Tudor inh: -29%; BAZ2B block: 5%; G9a inh: 18µM*; HP1b binding inh: 2%

Results for Cc1ccc(NCc2n[nH]c(=S)n2-c2ccccc2)c(C)c1 ?
Sfp inh: 11%; JMJD2A Tudor inh: 56µM*; BAZ2B block: inconclusive; G9a inh: 4µM*; HP1b binding inh: 1%

How did CCN1CCN(Cc2c(O)ccc3c(=O)c(Oc4ccccc4Cl)c(C(F)(F)F)oc23)CC1 do in these assays?
JMJD2A Tudor inh: -3%; BAZ2B block: -1%; G9a inh: 5%[59 µM]; HP1b binding inh: 27%

How did COc1cc(NC(=O)CN2C(=O)CCc3cc(Br)ccc32)cc(OC)c1OC do in these assays?
JMJD2A Tudor inh: -27%; BAZ2B block: -11%; G9a inh: 6%[59 µM]; HP1b binding inh: 12%[57 µM]

What do the screens show for `Cc1cc(C(F)(F)F)c(C#N)c(N2CCOCC2)n1`?
Sfp inh: inconclusive; JMJD2A Tudor inh: 28µM*; BAZ2B block: 9%; G9a inh: 12%; HP1b binding inh: -8%

How did CCOC(=O)c1ccccc1N/C=C/C(=O)c1cccs1 do in these assays?
Sfp inh: -16%; JMJD2A Tudor inh: 16%; BAZ2B block: 18%; G9a inh: 32µM*; HP1b binding inh: 85%

How did COc1cc(OC)c(OC)cc1CNc1sc2c(c1C(=O)Nc1ccccc1OC)CCC2 do in these assays?
JMJD2A Tudor inh: inconclusive; BAZ2B block: -32%; G9a inh: 13µM*; HP1b binding inh: 19%

How did CC(OC(=O)c1n[nH]c2ccccc12)C(=O)NC1CCCCC1C (centres undefined) do in these assays?
JMJD2A Tudor inh: -8%; BAZ2B block: -5%; G9a inh: 13%[12.7 µM]; HP1b binding inh: 25%

Results for Cc1cc(C)nc(NS(=O)(=O)c2ccc(NS(=O)(=O)c3ccc(C#N)cc3)cc2)n1 ?
Sfp inh: 5%; JMJD2A Tudor inh: 5%; BAZ2B block: -18%; G9a inh: inconclusive; HP1b binding inh: 12%

Results for S=c1[nH]nc(-c2cccs2)n1/N=C/c1cn(-c2ccccc2)nc1-c1cccs1 ?
Sfp inh: -3%; JMJD2A Tudor inh: inconclusive; BAZ2B block: inconclusive; HP1b binding inh: -20%

What do the screens show for `COc1ccccc1CNC(=O)C1Cc2cc(S(=O)(=O)N3CCCCC3)ccc2N1C(C)=O` (centres undefined)?
Sfp inh: 7%; JMJD2A Tudor inh: -2%; BAZ2B block: -25%; G9a inh: 1%; HP1b binding inh: 56%

What do the screens show for `N#Cc1cccc(-c2ccc3ncnc(NCc4cccnc4)c3c2)c1`?
Sfp inh: -12%

How did COc1ccc(S(=O)(=O)Nc2cccc3ccccc23)cc1 do in these assays?
JMJD2A Tudor inh: -23%; HP1b binding inh: 22%

How did Cc1c(N2C(=O)CS/C2=N\N=C\c2ccc(Cl)cc2)c(=O)n(-c2ccccc2)n1C do in these assays?
Sfp inh: 9%; JMJD2A Tudor inh: -14%; BAZ2B block: 4%; G9a inh: 53%[12.7 µM]; HP1b binding inh: 14%

How did CCN(CC)CCN1c2ccccc2Sc2ccc3ccccc3c21 do in these assays?
Sfp inh: -19%; JMJD2A Tudor inh: inconclusive; BAZ2B block: inconclusive; G9a inh: 50µM*; HP1b binding inh: 50%

How did COC(=O)c1cc2c(cc1NC(=O)c1cnn(-c3ccc(C)cc3)c1-n1cccc1)OCO2 do in these assays?
JMJD2A Tudor inh: -6%; BAZ2B block: -27%; G9a inh: -5%[59 µM]; HP1b binding inh: 30%

Results for O=S(=O)(Nc1nc2ccccc2nc1N1CCN(c2ccccn2)CC1)c1ccc(Cl)cc1 ?
Sfp inh: 6%; JMJD2A Tudor inh: inconclusive; BAZ2B block: -36%; G9a inh: inconclusive; HP1b binding inh: 14%

How did CCNS(=O)(=O)c1ccc(NC(=O)Cc2ccc(F)cc2)cc1 do in these assays?
Sfp inh: 15%; JMJD2A Tudor inh: -4%; BAZ2B block: 1%; G9a inh: 10%[12.7 µM]; HP1b binding inh: 38%

Results for O=C(NS(=O)(=O)NC1CCCCC1)C1=C(N2CCCC2)COC1=O ?
JMJD2A Tudor inh: -11%; HP1b binding inh: 38%

Results for O=C(CCN1C(=O)/C(=C/c2ccc3c(c2)OCO3)SC1=S)Nc1ccc(C(=O)O)cc1 ?
Sfp inh: -7%; JMJD2A Tudor inh: 45µM*; BAZ2B block: 35µM*; G9a inh: 21%[2.33 µM]; HP1b binding inh: inconclusive

How did CCN(CC)C(=S)SCC(=O)c1ccccc1 do in these assays?
Sfp inh: 14%; JMJD2A Tudor inh: 20%; BAZ2B block: 27%[57.1 µM]; G9a inh: -1%; HP1b binding inh: 58%

How did Nc1ccccc1Oc1ccccc1 do in these assays?
Sfp inh: 7%

What do the screens show for `O=C(O)/C=C/c1ccc(-c2cccc(C(F)(F)F)c2)o1`?
Sfp inh: 3%; JMJD2A Tudor inh: -20%; BAZ2B block: -1%; G9a inh: 45µM*; HP1b binding inh: 48%
